The text below walks through data of PubChem BioAssay (NCATS).

SMILES strings stand for the structures. Records with an inconclusive call do not appear. The source made the active and inactive calls. Calls come from the whole dose curve; as a rule, active = well fitted inhibition curve with a large enough effect; inconclusive = small, poorly fitted or top-dose-only effect; inactive = no such curve, though single readings can be large or run the other way.
Potency is the fitted concentration of half-maximal effect.

This assay can be described thus: Primary qHTS for inhibitors of nuclear receptor binding SET domain protein 2 (NSD2) in an RCH-ACV wild type WT cells (2C) (AID 1645877). Note: nearly all actives have a fitted effect of over 70% in size. Particulars: RCH-ACV (leukaemia line) NSD2 WT (2C) viability, CellTiter-Glo, 72 h; series mostly up to 44.9 µM. (In general: qHTS replaces the single test concentration by a dilution series.)
In the case of `CN(C)[C@@H]1C(=O)C(C(N)=O)=C(O)[C@@]2(O)C(=O)C3=C(O)c4c(O)ccc(Cl)c4[C@@](C)(O)C3C[C@@H]12` (stereo partly specified), the Potency entry was “inactive”.

On to `CC(C)[C@H](NC(=O)c1nn(Cc2ccc(F)cc2)c2ccccc12)C(N)=O`, for which the Potency entry is “inactive”.

Turning to `COC1CCCC(C)OC(=O)Cc2cc(O)cc(O)c2C(=O)C1` (stereo unspecified), the Potency was 3.19 µM (active).

Consider `CN1CCCCC1Cn1cc(C(=O)c2cc([N+](=O)[O-])ccc2I)c2ccccc21` (stereo unspecified), for which the Potency entry was “inactive”.

For `COc1cc(C(=O)N2CC[C@@H](O)[C@@H](N)C2)cc2nc(-c3cc4ccccc4n3CC3CC3)n(C)c12`, the Potency was 18.6 µM (active).

On to `C=C1C(=O)CC2OC2(C)CC2OC(=O)C(=C)C2C(O)C1OC(=O)/C(C)=C\C` (stereo unspecified), for which the Potency was 2.01 µM (active).

Regarding `C#C[C@]1(O)CC[C@H]2[C@@H]3CC[C@H]4Cc5nc6nc7ccccc7n6cc5C[C@]4(C)[C@H]3CC[C@@]21C`, the Potency was 11.5 µM (active).

Turning to `CC(C)[C@H]1OC(=O)[C@H](Cc2ccccc2)N(C)C(=O)[C@@H](C(C)C)OC(=O)[C@H](Cc2ccccc2)N(C)C(=O)[C@@H](C(C)C)OC(=O)[C@H](Cc2ccccc2)N(C)C1=O`, the Potency is 4.83 µM (active).

Turning to `CCC1C2CC3C4N(C)c5ccccc5C45CC(C2C5O)N3C1O` (stereo unspecified), the Potency result was “inactive”.

For `COc1cc(O)c2c(c1)CCC[C@@H](O)[C@H](O)C(=O)/C=C\C[C@H](C)OC2=O`, the Potency is 4.5 µM (active).

With `C[C@@H]1O[C@@H](OC2CCC3(C=O)C(CCC4C3CCC3(C)C(C5=CC(=O)OC5)C(O)CC43O)C2)[C@H](O)[C@H](O)[C@H]1O[C@@H]1O[C@H](CO)[C@@H](O)[C@H](O)[C@H]1O` (stereo partly specified), the Potency is 4.83 µM (active).
